# Measurements from PubChem BioAssay (NCI).
# This is part of a sample that, as a whole, favours compounds with a hit. Of some 83,000 tested, about 20% had one in any assay.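 The endpoint reported here, percent growth, reads 100 for growth as untreated, 0 for no net growth and -100 for all cells dead.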 Unmarked numbers belong to inactive results. How the source made its calls: active means growth percent below 10; inactive means the rest.
# System: SNB-19 CNS
# Assay: NCI-60 one-dose screen, 48 h (100 = growth as untreated, 0 = no growth, -100 = all killed)
# Conditions: 10 µM unless noted
row,SMILES,growth [%]
1,NS(=O)(=O)c1cccc(Nc2nc(SCC(=O)c3ccc(Cl)cc3)nc3ccccc23)c1,69.6
2,O=C(CN1C(=O)/C(=C/c2ccccc2)SC1=S)N1CCOCC1,99
3,Nc1c(C(=O)Nc2ccc(Cl)cc2)sc2nc(-c3cnccn3)cc(-c3cccs3)c12,49.1
4,COc1ccccc1C(=O)CSc1nc(Nc2ccc(S(N)(=O)=O)cc2)c2ccccc2n1,85.7
5,Clc1ccc(Cc2nnc3sc(-c4cccnc4)nn23)cc1,93.3
6,Cc1c(NC(=O)CSc2nc3sc4c(c3c(=O)n2-c2ccc(Cl)cc2)CCCC4)c(=O)n(-c2ccccc2)n1C,79.7
7,CCOC(=O)c1c(Nc2ccccc2)nn2c(N)c(C#N)c(-c3ccc(OC)cc3)nc12,76.5
8,N=C1CC(=O)NN1C(=O)CSc1nc2sc3c(c2c(=O)n1-c1ccc(Cl)cc1)CCCC3,92.9
9,Clc1ccc2c(NCCCn3ccnc3)c3oc4ccc(Cl)cc4c3nc2c1,82.8
10,CCN1C(=S)N(CC)C2C1NN=C1SC(c3ccccc3)=CC(=O)N12 (centres undefined),98.5
11,COc1ccc(COc2ccc(/C=C3/C(=O)Nc4cc(Cl)ccc43)cc2)cc1,100
12,COC(=O)C(C)NS(=O)(=O)/N=C1\NC(=O)NC1=C(Cl)Cl (centres undefined),100
13,CC(=O)Oc1ccccc1C(=O)Nc1cc(C(C)C)ccc1C,17.5
14,COc1ccc(N/N=C/c2c(-c3ccc(S(C)(=O)=O)cc3)nc3ccccn23)cc1,78.6
